Experimental data taken from the supplement of paper PMC10849652.
Targets with a hit are over-represented here; the source holds about 7,900 in all. About 0.6% of all pairs of compound and target were hits. Unmarked numbers belong to inactive results.

Assays:
Experiment in all cases: log2 fold change, soluble protein after heating vs DMSO (PISA); higher = thermal stabilisation; K562 cells, 10 uM, 30 min; active = over 0.2 and 3.5 SD of the protein, either way, in both replicates (recomputed)
[1] = compound: C1=CC=C(C=C1)[C@H](COC2=CC3=C(C=C2)NC(=O)N3)NC(=O)C4=CC=CN(C4=O)CC5=CC(=C(C=C5)F)F
In short: (§1)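 K562 cells (2×10^6 cells/mL) were treated with 10 μM compound for 30 min, and aliquots were heated for 3 min over 48°C-58°C. Pooled aliquots were extracted in PBS with 0.5% NP-40 at 4°C, and the supernatant after 21,000xg for 90 min was measured by TMTpro 16plex LC-MS/MS with channel sums equalised. Reported thermal stability, relative to control samples and from duplicates, is a log2 fold change.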

[2] = compound: CC1=C(SC2=C1C(=N[C@H](C3=NN=C(N32)C)CC(=O)N)C4=CC=C(C=C4)Cl)C
In short: as §1

[3] = compound: CC1=C2C(=CC=C1)N=C(N(C2=O)C3=CC=CC=C3C)CN4C=NC5=C(N=CN=C54)N
In short: as §1

[4] = compound: Cc1sc2c(c1C)C(c1ccc(Cl)cc1)=N[C@@H](CC(=O)OC(C)(C)C)c1nnc(C)n1-2
In short: as §1

[5] = compound: c1ccc([C@@H]2C[C@H]2NC2CCNCC2)cc1
In short: as §1

Sequence of UniProt Q99747 (Q99747 whole entry, looked up): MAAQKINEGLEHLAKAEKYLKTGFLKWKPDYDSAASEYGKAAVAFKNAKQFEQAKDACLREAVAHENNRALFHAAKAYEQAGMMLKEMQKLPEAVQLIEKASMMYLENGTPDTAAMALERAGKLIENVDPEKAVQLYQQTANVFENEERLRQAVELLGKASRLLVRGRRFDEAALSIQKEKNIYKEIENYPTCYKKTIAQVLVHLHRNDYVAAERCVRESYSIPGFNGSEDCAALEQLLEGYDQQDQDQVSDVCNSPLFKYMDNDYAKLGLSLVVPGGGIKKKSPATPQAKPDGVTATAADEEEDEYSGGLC
Sequence of UniProt Q00013 (Q00013 whole entry, looked up): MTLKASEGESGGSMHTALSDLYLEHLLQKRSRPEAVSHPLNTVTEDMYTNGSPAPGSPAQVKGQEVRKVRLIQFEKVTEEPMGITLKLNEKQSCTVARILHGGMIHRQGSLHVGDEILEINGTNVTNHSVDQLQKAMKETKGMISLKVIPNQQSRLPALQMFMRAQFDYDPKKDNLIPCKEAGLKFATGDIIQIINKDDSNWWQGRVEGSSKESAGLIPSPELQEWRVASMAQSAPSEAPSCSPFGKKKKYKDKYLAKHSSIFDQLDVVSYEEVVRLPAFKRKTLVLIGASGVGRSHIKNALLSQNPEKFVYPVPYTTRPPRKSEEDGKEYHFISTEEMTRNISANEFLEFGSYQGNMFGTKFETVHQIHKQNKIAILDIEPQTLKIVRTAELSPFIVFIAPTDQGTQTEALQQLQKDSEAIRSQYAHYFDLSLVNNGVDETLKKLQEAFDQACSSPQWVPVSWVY
Sequence of UniProt P49914 (P49914 whole entry, looked up): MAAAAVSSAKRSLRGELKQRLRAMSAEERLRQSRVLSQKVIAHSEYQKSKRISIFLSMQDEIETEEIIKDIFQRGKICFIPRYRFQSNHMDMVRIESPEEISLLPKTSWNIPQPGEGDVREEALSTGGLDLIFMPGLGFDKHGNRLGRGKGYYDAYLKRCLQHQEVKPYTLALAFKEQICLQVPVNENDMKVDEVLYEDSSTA
Sequence of UniProt P03905 (P03905 whole entry, looked up): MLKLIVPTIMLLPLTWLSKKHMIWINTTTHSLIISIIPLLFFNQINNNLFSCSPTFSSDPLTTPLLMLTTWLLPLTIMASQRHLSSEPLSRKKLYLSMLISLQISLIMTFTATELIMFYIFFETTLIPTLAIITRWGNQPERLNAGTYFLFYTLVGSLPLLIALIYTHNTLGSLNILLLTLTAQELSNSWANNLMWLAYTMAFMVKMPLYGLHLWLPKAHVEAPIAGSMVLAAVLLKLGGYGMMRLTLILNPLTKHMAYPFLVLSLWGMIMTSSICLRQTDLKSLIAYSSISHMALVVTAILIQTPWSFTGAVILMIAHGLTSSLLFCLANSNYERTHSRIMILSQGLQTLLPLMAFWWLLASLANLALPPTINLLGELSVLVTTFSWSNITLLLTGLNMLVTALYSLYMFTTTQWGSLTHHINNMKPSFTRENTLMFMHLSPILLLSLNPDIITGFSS
Sequence of UniProt P57740 (P57740 whole entry, looked up): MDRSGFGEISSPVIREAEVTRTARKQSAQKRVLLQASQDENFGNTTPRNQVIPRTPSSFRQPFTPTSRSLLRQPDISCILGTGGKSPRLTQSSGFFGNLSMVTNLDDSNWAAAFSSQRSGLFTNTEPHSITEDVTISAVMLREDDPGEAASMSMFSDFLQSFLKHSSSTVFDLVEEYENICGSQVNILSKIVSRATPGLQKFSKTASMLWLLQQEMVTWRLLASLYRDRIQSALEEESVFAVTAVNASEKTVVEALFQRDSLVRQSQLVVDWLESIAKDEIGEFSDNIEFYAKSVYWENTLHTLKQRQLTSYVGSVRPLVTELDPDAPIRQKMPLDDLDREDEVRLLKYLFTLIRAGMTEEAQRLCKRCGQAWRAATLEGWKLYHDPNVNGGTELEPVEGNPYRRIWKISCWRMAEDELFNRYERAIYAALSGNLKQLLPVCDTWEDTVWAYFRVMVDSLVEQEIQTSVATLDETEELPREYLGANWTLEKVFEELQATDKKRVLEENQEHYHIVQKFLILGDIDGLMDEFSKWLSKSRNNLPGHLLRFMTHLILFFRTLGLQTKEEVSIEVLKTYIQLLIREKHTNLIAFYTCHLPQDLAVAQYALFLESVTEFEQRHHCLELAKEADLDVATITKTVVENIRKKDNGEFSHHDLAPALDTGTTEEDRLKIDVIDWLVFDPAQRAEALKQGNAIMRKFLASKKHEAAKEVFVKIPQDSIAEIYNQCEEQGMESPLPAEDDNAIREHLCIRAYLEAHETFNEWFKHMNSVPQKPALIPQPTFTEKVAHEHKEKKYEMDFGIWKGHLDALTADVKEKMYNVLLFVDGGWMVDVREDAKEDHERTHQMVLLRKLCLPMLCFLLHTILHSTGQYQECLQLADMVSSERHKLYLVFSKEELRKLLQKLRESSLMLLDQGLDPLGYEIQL
Sequence of UniProt P03886 (P03886 whole entry, looked up): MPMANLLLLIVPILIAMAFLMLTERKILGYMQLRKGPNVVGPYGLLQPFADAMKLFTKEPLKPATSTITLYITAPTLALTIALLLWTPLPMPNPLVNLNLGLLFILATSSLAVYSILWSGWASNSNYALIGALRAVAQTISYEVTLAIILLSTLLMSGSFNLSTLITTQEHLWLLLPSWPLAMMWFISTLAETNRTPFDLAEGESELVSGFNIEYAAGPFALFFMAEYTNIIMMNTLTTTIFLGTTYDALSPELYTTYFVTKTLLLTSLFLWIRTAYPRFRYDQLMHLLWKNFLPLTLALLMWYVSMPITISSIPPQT
Sequence of UniProt Q9H6N6 (Q9H6N6 whole entry, looked up): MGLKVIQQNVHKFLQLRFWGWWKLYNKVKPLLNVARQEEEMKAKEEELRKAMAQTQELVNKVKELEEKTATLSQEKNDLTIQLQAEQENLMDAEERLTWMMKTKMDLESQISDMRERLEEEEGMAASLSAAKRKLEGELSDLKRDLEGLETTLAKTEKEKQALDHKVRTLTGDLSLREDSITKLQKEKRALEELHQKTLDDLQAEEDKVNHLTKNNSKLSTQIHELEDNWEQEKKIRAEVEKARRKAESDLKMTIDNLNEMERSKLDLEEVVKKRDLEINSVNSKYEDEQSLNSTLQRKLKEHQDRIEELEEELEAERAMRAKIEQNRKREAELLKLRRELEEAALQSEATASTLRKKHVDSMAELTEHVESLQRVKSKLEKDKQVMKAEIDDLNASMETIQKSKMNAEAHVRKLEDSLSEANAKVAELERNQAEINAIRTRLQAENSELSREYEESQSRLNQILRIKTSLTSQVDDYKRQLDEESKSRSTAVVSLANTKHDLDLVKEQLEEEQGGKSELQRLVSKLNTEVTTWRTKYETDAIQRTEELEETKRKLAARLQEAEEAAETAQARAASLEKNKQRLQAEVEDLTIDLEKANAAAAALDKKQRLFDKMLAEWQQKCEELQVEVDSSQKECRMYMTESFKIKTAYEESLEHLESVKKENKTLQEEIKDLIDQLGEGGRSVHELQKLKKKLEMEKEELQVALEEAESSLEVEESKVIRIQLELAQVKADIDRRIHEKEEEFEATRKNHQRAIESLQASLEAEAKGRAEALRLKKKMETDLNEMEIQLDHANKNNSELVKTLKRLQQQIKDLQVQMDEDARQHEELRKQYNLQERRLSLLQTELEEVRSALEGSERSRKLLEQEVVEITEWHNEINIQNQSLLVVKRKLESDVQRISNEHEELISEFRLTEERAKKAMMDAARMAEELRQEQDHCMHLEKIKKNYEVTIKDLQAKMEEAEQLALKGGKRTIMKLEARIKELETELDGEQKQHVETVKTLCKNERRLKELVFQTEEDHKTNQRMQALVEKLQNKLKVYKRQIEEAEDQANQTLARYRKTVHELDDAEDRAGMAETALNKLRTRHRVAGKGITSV
Sequence of UniProt Q9BPX3 (Q9BPX3 whole entry, looked up): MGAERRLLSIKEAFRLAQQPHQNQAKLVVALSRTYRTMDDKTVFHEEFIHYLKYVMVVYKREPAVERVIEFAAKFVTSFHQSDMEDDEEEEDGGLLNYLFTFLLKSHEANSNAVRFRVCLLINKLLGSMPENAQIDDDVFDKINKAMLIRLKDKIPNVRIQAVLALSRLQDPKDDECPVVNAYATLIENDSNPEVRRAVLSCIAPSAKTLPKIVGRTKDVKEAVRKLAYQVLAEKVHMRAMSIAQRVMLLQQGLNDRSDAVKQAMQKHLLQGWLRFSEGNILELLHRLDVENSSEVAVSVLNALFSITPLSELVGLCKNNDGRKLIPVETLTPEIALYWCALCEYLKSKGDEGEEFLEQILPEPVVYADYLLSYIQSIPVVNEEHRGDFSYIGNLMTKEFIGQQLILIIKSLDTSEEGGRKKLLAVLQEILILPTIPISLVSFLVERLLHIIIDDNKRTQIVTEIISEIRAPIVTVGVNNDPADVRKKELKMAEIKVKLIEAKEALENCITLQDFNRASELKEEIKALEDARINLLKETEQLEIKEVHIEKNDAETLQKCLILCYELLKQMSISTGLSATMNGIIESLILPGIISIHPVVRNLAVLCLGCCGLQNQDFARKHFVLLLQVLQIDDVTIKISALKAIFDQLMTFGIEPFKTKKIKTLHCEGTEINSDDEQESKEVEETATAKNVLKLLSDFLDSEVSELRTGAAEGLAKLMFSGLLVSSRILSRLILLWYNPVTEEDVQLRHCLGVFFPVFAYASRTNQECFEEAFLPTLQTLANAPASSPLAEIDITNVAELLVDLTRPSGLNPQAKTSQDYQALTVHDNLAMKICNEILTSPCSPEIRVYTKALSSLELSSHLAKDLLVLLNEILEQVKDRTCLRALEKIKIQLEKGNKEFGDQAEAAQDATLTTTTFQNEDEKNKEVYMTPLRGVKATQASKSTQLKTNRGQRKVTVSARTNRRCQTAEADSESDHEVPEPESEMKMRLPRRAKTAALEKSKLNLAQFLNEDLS
Sequence of UniProt Q9H081 (Q9H081 whole entry, looked up): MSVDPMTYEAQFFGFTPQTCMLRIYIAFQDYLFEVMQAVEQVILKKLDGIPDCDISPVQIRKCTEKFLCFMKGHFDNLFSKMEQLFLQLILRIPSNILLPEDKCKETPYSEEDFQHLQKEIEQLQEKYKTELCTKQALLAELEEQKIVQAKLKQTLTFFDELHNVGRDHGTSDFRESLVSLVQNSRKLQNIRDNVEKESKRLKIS

Row | Target | log2 fold change [1] | log2 fold change [2] | log2 fold change [3] | log2 fold change [4] | log2 fold change [5]
1 | MRFAP1 (UniProt Q9Y605) | 0.009 | 0.109 | -0.043 | 0.031 | -0.017
2 | NFATC3 (UniProt Q12968) | -0.03 | 0.081 | 0.12 | 0.16 | 0.065
3 | NA, A0A096LPI6 | 0.055 | -0.023 | -0.001 | 0.017 | 0.023
4 | MYH11 isoform 2 (UniProt P35749) | 0.011 | 0.024 | -0.071 | -0.026 | -0.036
5 | MRPS15 (UniProt P82914) | -0.035 | 0.077 | -0.056 | 0.066 | -0.097
6 | MT-ND1 (UniProt P03886) | -0.024 | -0.12 | -0.24 | -0.102 | 0.177
7 | MRPS9 (UniProt P82933) | -0.001 | 0.008 | -0.025 | 0.034 | 0.025
8 | MPP1 (UniProt Q00013) | -0.055 | -0.06 | 0.051 | -0.024 | 0.013
9 | MTHFS (UniProt P49914) | -0.075 | 0.035 | -0.086 | -0.023 | -0.061
10 | MYH16 (UniProt Q9H6N6) | -0.164 | -0.042 | -0.142 | 0.069 | -0.034
11 | MTOR (UniProt P42345) | -0.044 | 0.021 | 0.092 | -0.001 | -0.028
12 | NTMT1 (UniProt Q9BV86) | 0.001 | 0.034 | 0.079 | -0.118 | -0.049
13 | NCAPG (UniProt Q9BPX3) | -0.033 | 0.019 | 0.101 | -0.002 | -0.002
14 | OSBP (UniProt P22059) | 0.015 | 0.084 | 0.076 | -0.002 | 0.031
15 | MRPS10 (UniProt P82664) | -0.019 | -0.102 | 0.065 | 0.132 | 0.025
16 | NMNAT1 (UniProt Q9HAN9) | 0.1 | -0.055 | -0.088 | 0.304 | 0.02
17 | NAPG (UniProt Q99747) | -0.036 | 0.044 | 0.073 | -0.023 | -0.077
18 | MT-ND4 (UniProt P03905) | -0.124 | -0.017 | -0.045 | -0.057 | 0.036
19 | NUP205 (UniProt Q92621) | -0.004 | 0.035 | 0.08 | -0.043 | 0.008
20 | NT5DC1 (UniProt Q5TFE4) | -0.036 | 0.075 | 0.006 | 0.021 | 0.011
21 | MT-ATP6 (UniProt P00846) | -0.828 (active) | -0.065 | 0.076 | -0.223 | -0.035
22 | NECTIN2 (UniProt Q92692) | 0.017 | 0.031 | -0.019 | -0.009 | -0.012
23 | NUP107 (UniProt P57740) | -0.02 | -0.043 | 0.051 | 0.052 | 0.025
24 | MIS12 (UniProt Q9H081) | -0.02 | 0.013 | 0.064 | -0.117 | -0.022
25 | PAFAH1B2 (UniProt P68402) | -0.042 | -0.078 | 0.078 | 0.004 | 0.082
26 | MON2 isoform 5 (UniProt Q7Z3U7) | -0.023 | 0.016 | 0.109 | -0.025 | -0.073
